Test results reported in PubChem BioAssay (NCI).
The panel holds about 79,000 compounds, 15% with a hit somewhere; the sample as a whole holds those more often. Values without a mark were called inactive. Calls of active or inactive are those of the source. Rule as the data show it: active = growth inhibition above about 70%; inactive = the rest. Where a SMILES comes first, the peptide text is derived from it. Bridges are numbered along the chain shown (N, C = ends).

Assays:
[1] = NCI Yeast Anticancer Drug Screen. Data for the rad50 strain (AID 155);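 also: 0% = growth of vehicle-only cultures of the same strain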; details: S. cerevisiae rad50 strain growth inhibition; at 50.0 µM; active compounds read high
Outline: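 Growth of the mutant yeast was measured after compound exposure and referenced to vehicle-treated cultures.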

[2] = NCI Yeast Anticancer Drug Screen. Data for the mec2-1 strain (AID 157); details: S. cerevisiae mec2-1 strain, at 50.0 µM, active compounds read high
Outline: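 Strain: mec2-1 (DNA repair/cell cycle alteration). Compound exposure, then growth measured; inhibition expressed relative to vehicle.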

[3] = NCI Yeast Anticancer Drug Screen. Data for the sgs1 mgt1 strain (AID 161);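 also: 0% = growth of cultures given vehicle only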; details: S. cerevisiae sgs1 mgt1 strain, at 50.0 µM, active compounds read high
Outline: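 Genetically altered yeast, compound exposure, growth inhibition relative to vehicle.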

[4] = NCI Yeast Anticancer Drug Screen. Data for the cln2 rad14 strain (AID 165);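 also: 0% = growth equal to vehicle treated cultures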; details: S. cerevisiae cln2 rad14 strain, at 50.0 µM, active compounds read high
Outline: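 Compounds are applied to the cln2 rad14 yeast strain, and growth is then compared with that of vehicle-treated cultures to give inhibition.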

[5] = NCI Yeast Anticancer Drug Screen. Data for the bub3 strain (AID 167); details: S. cerevisiae bub3 mutant strain, at 50.0 µM, active compounds read high
Outline: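 Whole-cell yeast assay. The mutant strain was incubated with compounds, and growth inhibition was determined by comparison with vehicle-treated cells.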

[6] = NCI Yeast Anticancer Drug Screen. Data for the mlh1 rad18 strain (AID 175); details: S. cerevisiae mlh1 rad18 strain growth inhibition; at 50.0 µM; active compounds read high
Outline: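 Read-out is yeast growth inhibition, calculated against vehicle-only controls. The compound was applied to a strain engineered with DNA damage repair alterations.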

Row | SMILES | growth inhibition [1] [%] | growth inhibition [2] [%] | growth inhibition [3] [%] | growth inhibition [4] | growth inhibition [5] [%] | growth inhibition [6] [%]
1 | CSCCC(N)C(=O)NCCS(=O)(=O)O (stereo unspecified) | -22.4 | 1 | 14.8 | -8% | 17.1 | 8.25
2 | C1CCN(CCC2CCCCN2)CC1 (stereo unspecified) | -23.4 | -32.4 | -41.6 | -33.2% | -37.8 | -28
3 | N#Cc1nc(-c2ccccc2)c(-c2ccccc2)nc1C#N | 3.15 | 9.8 | 0.6 | -7.05% | 13.9 | -0.6
4 | CCCC1(C)OCC(C)(C)CO1 | -1.05 | 2.45 | -13.3 | -28.8% | 3.85 | 1.9
5 | CCOC(=O)c1cc2c(ccc3cc(C(=O)OCC)[nH]c32)[nH]1 | 21.9 | 26.1 | 26.8 | 4.2% | 24.4 | -11.3
6 | OCC(O)CS (stereo unspecified) | -15.2 | 0.1 | -4.8 | 36.1% | -4.5 | -15.5
7 | COc1cc(CCNC2=CC(=O)c3cccnc3C2=O)ccc1O | 36.4 | 24.1 | 40.2 | 11.8% | 3.8 | 48.2
8 | CCOC(=O)c1cnc(N(C)C)nc1SC(=N)N | -15.2 | -0.7 | -24.4 | -53.9% | -7.5 | -18.6
9 | CN(C)c1ccc(C=C(C(=O)c2ccccc2)C(=O)c2ccccc2)cc1 | 9.45 | 1.9 | 0.75 | 8.6% | 20.1 | 37
10 | CC(O)c1ccc(N=NN(C)C)cc1 (stereo unspecified) | -2.5 | 2.75 | -3.15 | -1.55% | 0 | 21.2
11 | CCC(/C=C/C(C)C1CCC2C3CC=C4CC(OC(=O)Nc5ccccc5)CCC4(C)C3CCC12C)C(C)C (stereo unspecified) | -6.65 | 2.1 | -4.9 | 77.2% (active) | 5.55 | 57.5
12 | CCN(CC)Cc1cc(C)c(O)c(N=Nc2cc(OC)c(N=Nc3ccc([N+](=O)[O-])cc3)cc2OC)c1C | 16 | 12.4 | 34.1 | 34.1% | 4.7 | 50.1
13 | O=C(O)C1C(C(=O)O)C1c1ncnc2nc[nH]c12 (stereo unspecified) | -0.95 | -13.7 | -4.95 | -26.8% | -17.8 | 7.4
14 | CC(C)CC(C#N)C(=O)O (stereo unspecified) | -1.45 | -1.95 | -5.15 | 5.45% | -4.35 | 2.1
15 | CC(=O)OC1C(C)OC(n2cnc3c(=O)[nH]cnc32)C(OC(C)=O)C1OC(C)=O (stereo unspecified) | 37.1 | 9.25 | 16.4 | -7.3% | 6.25 | 27.8
16 | N#Cc1ccc(CC(=O)O)cc1 | 25.2 | -16.5 | 6.9 | 0.35% | -7.95 | -7.75
17 | Nc1ccc2[nH]c(=O)c(=O)[nH]c2c1 | 2 | 14.7 | -24.1 | 4.95% | 1.1 | 14.8
18 | COc1ccc(C2(CN(C)C)COc3cc(OC)c(OC)cc3C2=O)cc1OC (stereo unspecified) | 27 | 2.8 | -7 | 27.6% | -2.1 | 13.3
19 | CCC1(c2ccccc2)CCCC/C1=N/NC(N)=O (stereo unspecified) | 2.55 | -16.6 | -0.8 | 2.2% | -6.05 | -8.7
20 | COC(=O)C1CCC(=O)NCCCCC(NC(=O)C(N)CC(=O)O)C(=O)N1 (stereo not drawn) (H-Asp-Lys-Glu-OMe; lactam 2-3; configuration not given here) | 5.4 | 4 | 11.3 | -1.9% | 15.1 | -27.9
21 | CCC1CCCCCC1=O (stereo unspecified) | -34 | -27.2 | -18.6 | -25.4% | -30.4 | -21.3

Row | SMILES | growth inhibition [1] [%] | growth inhibition [2] [%] | growth inhibition [3] [%] | growth inhibition [4] | growth inhibition [5] [%] | growth inhibition [6] [%]
22 | CC(O)CN(CC(C)O)c1ccc2c(c1)Cc1ccccc1-2 (stereo unspecified) | -13.2 | -13.3 | 13.8 | -20.8% | 36 | -4.6
23 | CC(=O)CC(=O)C(F)(F)F | 14 | -3.35 | -20.5 | 9.8% | 7.3 | 4.75
24 | Cc1cccc2c(N=[N+]=[N-])cc(C(F)(F)F)nc12 | 5.35 | 6.7 | -0.6 | -43% | 12.7 | -1.4
25 | COC(=O)N/N=C/c1oc(-c2ccccc2)c(-c2ccccc2)c1[N+](=O)[O-] | -2.15 | -12.6 | 16.5 | 20.8% | -10.1 | -8.2
26 | COc1cc(C(c2cc3c(cc2O)OCO3)n2ccnc2)cc(OC)c1OC (stereo unspecified) | -15.2 | 1.6 | -13.1 | 8.75% | 2.9 | 13.1
27 | COC(OC)c1cccnc1C | -25.6 | 16.8 | -25.1 | 6.65% | -23.5 | 7.7
28 | COc1ccc(C(C)=O)c(O)c1 | -10.4 | -15.2 | -10.2 | -3.7% | 3.2 | 5.2
29 | S=C(/C=C1\SC(=Nc2ccccc2)C(=Nc2ccccc2)N1c1ccccc1)Nc1ccccc1 | 1.25 | -9 | -9.6 | -4.1% | 10.3 | 1.35
30 | O=C1CCCCCCCC(=O)Nc2ccc3nc4ccccc4c(c3c2)SCCCCCCCCCCCCSc2c3ccccc3nc3ccc(cc23)N1 | -9.85 | -6.5 | -20.9 | -9.15% | -3.2 | -10.3
31 | CC1(C)C(OS(C)(=O)=O)C(C)(C)C1OS(C)(=O)=O (stereo unspecified) | 3.75 | -20.6 | 13.7 | 9.45% | 8.4 | -12.9
32 | CCOC(=O)N1CN(C(=O)OCC)CN(C(=O)OCC)C1 | 15.7 | 19.5 | 9.45 | -7.6% | 29.4 | -5.45
33 | NC(=O)/C=C/c1cccnc1 | 4.6 | -0.65 | -7.75 | -34.1% | 11 | 13
34 | Cc1c[nH]c2nc(C)n(-c3ccc(F)cc3)c(=N)c12 | 4.1 | 2.4 | -9.05 | -14.6% | 5.3 | 5.3
35 | CCCCNC(N)=O | -21.1 | -36.1 | -21.9 | -37.9% | -2.2 | -9.25
36 | C/C(=N\NC(=S)N1CCC(c2ccccc2)CC1)c1ccccn1 | -24.3 | 3.95 | 0.25 | -22.4% | 4.65 | 13.8
37 | CC(C)(C)C1COC(c2ccccc2)(c2ccccc2)C1 (stereo unspecified) | -24.6 | -1.55 | 8.7 | -26.5% | -2.4 | -15.3
38 | N#Cc1c2c(c(=O)n3c1[nH]c1ccccc13)CCCC2 | 16.2 | 5.35 | 19.8 | 7.95% | 18.4 | 18.5
39 | CN(C)CCCNc1ccc2nnn3c4ccc(O)cc4c(=O)c1c23 | -4.2 | 1.25 | 0.9 | 0.15% | 2.65 | 19
40 | COC(=O)CC12CCCC(C)(CC(=O)N1)C2 (stereo unspecified) | 16.4 | 1.25 | 12.5 | 15.8% | -4 | -0.5
41 | N#Cc1c(N2CCCC2)ncn(Cc2ccccc2)c1=S | -10.9 | -15.1 | -8.4 | -25.1% | -5.1 | -0.2
